Assay outcomes (PubChem BioAssay)
aSyn 5UTR act = Activators working through SNCA 5'UTR binding (MLPCN) | activity score, % (tested at 7.5 µM), hits read low | alpha-synuclein 5'UTR reporter, activators screen | actives 7.1% (n = 300,000); in the data active means activity score below about -60%
* hit, by the source's call. Not all results are given here.

SMILES	aSyn 5UTR act
O=C(NCCc1ccccc1)c1ccc2c(c1)OCCCO2	107
O=C1/C(=C/c2ccco2)CCC1C1CCCC1 (stereo not drawn)	-66*
N=c1c2c(n(Cc3cccc(Cl)c3)c3c1CCC3)CCCC2	55
COc1ccc(C(=O)Nn2c(SCc3cccc([N+](=O)[O-])c3)nc3ccccc3c2=O)cc1	66
O=C(Nc1nccs1)c1ccc2nccnc2c1	-161*
CN(C)c1ccc(-c2ccc3c(=O)c4ccccc4n(C)c3c2)cn1	-106*
Cc1ccc2nc(-c3ccc(NC(=O)C(C)Sc4nncs4)cc3)sc2c1 (stereo not drawn)	61
COc1cccc(NC(=O)CCC(=O)Nc2ccc3nc(N4CCOCC4)cc(C)c3c2)c1	-149*
CCOC(=O)/C(C#N)=C/Nc1ccccc1OC	-122*
Cn1nc(-c2ccc(Cl)cc2)c2cc(C(=O)NCCN3CCOCC3)sc21	-107*
O=C(NCCc1ccccc1)c1ccc2c(c1)OCO2	91
NS(=O)(=O)c1cccc(NC(=O)/C=C/c2cccs2)c1	-101*
CN(C)c1ccc(N=Cc2nc(-c3ccccc3)oc2O)cc1	-95*
COc1ccc(NC(=O)C/C(C)=N/NC(=O)c2cccs2)c([N+](=O)[O-])c1	-111*
CN1CCN(C2=C(Cl)C(=O)N(C3CCCCC3)C2=O)CC1	-84*
CCOC(=O)c1cn2nc(SCc3ccccc3)nc2nc1C	-105*
Cn1cccc1C(=O)OCC(=O)Nc1ccc2c(c1)CCC2	-138*
C=CCOc1ccc2nc(NC(=O)OC)[nH]c2c1	66
NC(=O)c1c(NC(=O)c2cccs2)sc2c1CCCCCC2	-122*
O=C(NCC1CCCO1)c1ccc2nc(N3CCCCC3)sc2c1 (stereo not drawn)	-194*
CCCc1ccc(-c2cc(NC(=O)CSc3n[nH]c(N)n3)n(-c3ccccc3)n2)cc1	-141*
CCOC(=O)C1CCCCN1C(=O)CCc1c(C)nc2cc(-c3ccccc3)nn2c1C (stereo not drawn)	76
C/C(=N\NC(=O)c1cccc([N+](=O)[O-])c1)c1cccs1	-81*
Nc1n[nH]c2ccccc12	-62*
Cc1ccccc1-n1c(SCC(=O)N/N=C/c2c(C)nn(-c3ccccc3)c2C)nc2ccccc2c1=O	58
SMILES	aSyn 5UTR act
CC(C)(C)c1cc(C(=O)NCCN2CCCC2)cc(C(C)(C)C)c1	-82*
Nc1c(C(=O)Nc2cccc(F)c2)nnn1-c1ccc2c(c1)OCCO2	-101*
Cc1cccc(-n2ncc3c(N(C)Cc4ccccc4)ncnc32)c1	-169*
CCC[C@H](CN[C@@H](CNC)[C@H](C)CC)NCCc1cc(C(F)(F)F)cc(C(F)(F)F)c1	124
O=C(Nc1ccc(C(F)(F)F)cc1)c1ccccc1Br	-82*
O=C(Nc1ccc2[nH]ncc2c1)c1ccccc1	-81*
CCC1CCc2c(sc(NC(=O)c3ccoc3C)c2C(N)=O)C1 (stereo not drawn)	-89*
COc1ccc(C(=O)O/N=C(/c2ccccc2)c2ccncc2)cc1	-72*
Cc1[nH]n(C(N)=S)c(=O)c1N=Nc1cccc(Cl)c1	-126*
Cc1nc(S(=O)(=O)N(C)c2ccccc2)c(C#N)c(C)c1Cl	-77*
CC(C)(C)C(=O)Nc1nnc(SCc2ccc(F)cc2)s1	-82*
FC(F)Oc1ccccc1/C=N/n1cnc2ccccc21	-191*
COc1cc(CNC(C)c2ccccc2)cc(Br)c1OCc1ccc(F)cc1 (stereo not drawn)	59
COc1ccc(NC(=S)Nc2ccc(C)c(Cl)c2)cc1OC	-62*
Cc1ccc(NC(=O)CNC(=O)c2ccccc2F)cc1Cl	-69*
O=C(c1ccc2oc(CCCc3ccccc3)nc2c1)N1CCCC1	-141*
CN(C)S(=O)(=O)Oc1cccc(C(=O)Nc2cccc(Cl)c2)c1	-169*
O=c1nc2c(-c3cccc(Br)c3)n[nH]n2c2ccccc12	-176*
Cc1ccc(C(=O)CSc2nnc(N)s2)c(C)c1	-92*
Cc1ccc(N(C(=O)Nc2ccccc2)C2=NCC(C)S2)cc1 (stereo not drawn)	-62*
O=C(CN1C(=O)CCC1=O)Nc1nc(-c2ccc(Cl)s2)cs1	-64*
COc1ccc(C2=NN3C(C2)c2ccccc2OC3c2cccs2)cc1 (stereo not drawn)	-190*
Cc1cc(OCc2cn3cccnc3n2)ccc1Cl	-127*
O=C(COc1ccc(Br)cc1Cl)c1ccc[nH]1	-69*
O=C1NCCN/C1=C\C(=O)c1ccc(F)cc1	-81*
SMILES	aSyn 5UTR act
CC(=O)c1cccc2c(O)c(C3=Nc4ccccc4C3=O)[nH]c12	-122*
N#Cc1cc2ccc(N3CCOCC3)cc2cc1C#N	-73*
Cc1cccnc1Nc1nc(-c2ccc(O)cc2)cs1	-231*
c1ccc(-n2ncc3c(NCCCN4CCOCC4)ncnc32)cc1	-97*
Cc1cc(C(=O)NCc2csc(-c3ccccc3)n2)no1	-82*
C(=C\n1nnc2ccccc21)/c1ccc[nH]1	-72*
COc1ccc(N=C/C=C2\C=C(c3ccccc3)OC(C)(C)O2)cc1	-135*
O=C(OCc1nc2ccccc2s1)c1cccs1	-197*
CC(C)C(NC(=O)OCc1ccccc1)C(=O)OCC(=O)N1CCCCC1 (stereo not drawn)	-132*
CC(C)c1ccc2c(c1)CCC1C(C)(CN)CCCC21C (stereo not drawn)	97
COc1cccc(C(=O)Nc2ccc(F)c(F)c2F)c1	-170*
COc1cc2c(cc1OC)CN(C(=O)c1ccc([N+](=O)[O-])o1)CC2	-175*
O=C(Nc1ccc2c(c1)OCCO2)C1CC1c1ccccc1 (stereo not drawn)	-123*
N#Cc1cn(-c2ccccc2)nc1-c1cc2ccccc2oc1=O	-63*
COc1ccc2c(c1)O[C@H](c1ccc3c(c1)OCO3)[C@@H](O)C2=O	-86*
Cc1ccc(NC(=O)CN2CCCCCC2)cc1[N+](=O)[O-]	-90*
O=C(NC(=S)Nc1cnc2ccccc2c1)c1ccccc1	-171*
Cc1ccc2cc(CCNC(=O)c3ccco3)c(=O)[nH]c2c1C	-138*
O=C1OC2(CCCCC2)OC(=O)C1=CNc1ccc2c(c1)OCO2	-83*
O=C(O)c1cccc(NC(=S)N/N=C/c2cccc(O)c2)c1	58
CCOc1ccccc1-c1nc(-c2ccc(NC(=O)c3ccc(Br)o3)cc2)no1	-136*
CCOC(=O)c1ccc(N2Cc3ccccc3C2=NC(=O)c2cccc([N+](=O)[O-])c2)cc1	-212*
COc1cc(/C=C(/C#N)c2nc3ccccc3[nH]2)ccc1OC(=O)c1ccco1	-114*
CC(=O)Nc1nc(COc2ccc3ccccc3c2)cs1	-148*
Cc1nc(-c2cc(-c3ccc(Cl)cc3)no2)cs1	-137*
SMILES	aSyn 5UTR act
CCN1C(=O)N/C(=C/c2cc(C)n(Cc3ccccc3)c2C)C1=O	-63*
C/C(N)=C(/C#N)C(=O)CSc1nnc(Nc2cccc(C)c2C)s1	-117*
COc1ccc(CCC(=O)NCCS(=O)(=O)N2CCN(c3ccccc3OC)CC2)cc1	-112*
N/C(=N\OC(=O)c1ccco1)c1cccnc1	-78*
Cc1ccc(NC(=S)Nc2cccc3ccccc23)cc1F	-86*
CCc1ccc(/C=C\C(=O)N2CCCC2)cc1	-78*
COc1ccc(/C=C/C(=O)c2cc3c(cc2N)OCO3)cc1	-183*
Cc1cccc(-c2cc3nc(C)cc(C)n3n2)c1	-235*
CSc1ccc(-c2sc(Nc3cccc4ccccc34)n[n+]2-c2ccccc2)cc1	-143*
CCc1ccc2c(c1)/C(=C/C(=O)c1cccs1)C(=O)N2	-65*
CN(C(=O)c1cc(-c2ccc3c(c2)OCO3)on1)c1ccccc1	-167*
COc1ccc2nc(/N=C\N(C)C)sc2c1	-92*
COc1ccc(NC(=O)c2cc3sccc3n2Cc2ccc(F)cc2)cc1OC	-76*
COc1ccc(Oc2nccc(-c3ccc(F)cc3)c2C#N)cc1	-82*
